About 770 (0.77%) of roughly 100,000 compounds were called active. The entries come from a sample that favours actives as a whole. Values without a mark were called inactive. No stated cut-off is given here; in the data, active means inhibition above about 50%; inactive means the rest.

The experiment deals with Gag-Pol polyprotein (Human immunodeficiency virus type 1 group M subtype B (isolate HXB2)) (UniProt P04585). In words: RNase H inhibition, HIV 1 Gag Pol polyprotein, FRET biochemical assay, screening (AID 372). The following applies: HIV-1 RT RNase H, FRET RNA/DNA substrate fluorescence; at 10 µM; hits give high values.
Regarding `Cc1ccc(NC(=S)NC(=O)c2ccccc2F)cc1C`, the inhibition was 15%.

Take `O=C(O)CCCCCN1C(=O)/C(=C/c2ccc(O)c(O)c2)SC1=S`: the inhibition was 53% (active).

As to `O=C(Nc1ccccc1Cl)c1ccc(N2C(=O)c3ccccc3C2=O)cc1`, the inhibition is 16%.

As to `O=C(Nc1ccc(OCc2ccccc2)cc1)c1cccc2ccccc12`, the inhibition was 15%.

Take `COCCNC(=O)COc1ccc(Cl)cc1Br`: the inhibition was 14%.

Consider `O=C(Nc1ccc2oc(-c3cccc(Cl)c3)nc2c1)c1sc2ccccc2c1Cl`, for which the inhibition is 20%.

Regarding `O=C1N=c2ccc(Br)cc2=C1c1sc(=O)n(-c2cccc(Cl)c2)c1S`, the inhibition was 50% (active).

As for `CCOc1ccc(N(CC(=O)Nc2ccc(C)c(Cl)c2)S(C)(=O)=O)cc1`, the inhibition was 56% (active).

For `O=C(COc1ccc(Cl)cc1Cl)Nc1ccccc1F`, the inhibition was 27%.

Consider `CC12c3ccccc3C(C)(c3ccccc31)C1C(=O)NC(=O)C12` (stereo not given), for which the inhibition is 3%.

Regarding `COc1ccc2ccccc2c1/C=C1/SC(NC(C)=O)=NC1=O`, the inhibition is 52% (active).

As to `CCOc1cc(C(=O)Nc2ccc3c(c2)C(=O)c2ccccc2C3=O)cc(OCC)c1OCC`, the inhibition was 0%.

On to `Cc1c(C(=O)O)cccc1-n1c(=O)c2cc3c(=O)n(-c4cccc(C(=O)O)c4C)c(=O)c3cc2c1=O`, for which the inhibition is 10%.

`CC(=O)c1ccc(NC(=O)c2ccccc2Cl)cc1`: the inhibition was 2%.

Take `COc1ccc(OCC(=O)Nc2cc(-c3nc4ccccc4s3)ccc2C)cc1`: the inhibition was 2%.

Take `COc1cc(/C=c2\sc3nc4c(C)c(C)ccc4n3c2=O)cc(Cl)c1O`: the inhibition was 31%.

Take `O=C(c1cccc(F)c1)N1CCN(C(=O)c2cccs2)CC1`: the inhibition is 7%.

For `CC(C)(C)c1ccc(S(=O)(=O)Nc2ccc(-c3ccc(NS(=O)(=O)c4ccc(C(C)(C)C)cc4)c(Cl)c3)cc2Cl)cc1`, the inhibition was 23%.

On to `Cc1ccc(C(=O)Nc2sc3c(c2C(N)=O)CCCCCC3)cc1`, for which the inhibition was 32%.

`O=C(Nc1ccccn1)c1ccc2c(c1)C(=O)N(c1cccc3c(N4C(=O)c5ccc(C(=O)Nc6ccccn6)cc5C4=O)cccc13)C2=O`: the inhibition is 2%.

For the compound `COc1ccccc1/C=C/C(=O)c1c(-c2ccccc2)c2cc(Cl)ccc2[nH]c1=O`, the inhibition is 60% (active).

For the compound `Cc1cc([N+](=O)[O-])ccc1-n1c(C)cc(/C=C2/C(=O)NC(=O)N(Cc3ccco3)C2=O)c1C`, the inhibition is 50% (active).

Regarding `O=C(Nc1ccc(-c2nc3cc(Cl)ccc3o2)cc1)c1sc2ccccc2c1Cl`, the inhibition is 41%.

With `O=C(/C=C/c1cccc([N+](=O)[O-])c1)Nc1ccc(-c2nc3ccccc3o2)c(O)c1`, the inhibition is 14%.

On to `O=C(Nc1ccc2oc(-c3ccc(F)cc3)nc2c1)c1ccc2c(c1)OCCO2`, for which the inhibition was 51% (active).

Take `Cc1ccccc1C(=O)Nc1sc2c(c1C(=O)Nc1cccc3ccccc13)CCC2`: the inhibition is 13%.

Consider `CCOc1ccccc1OCCOc1ccc(C=O)cc1`, for which the inhibition is 19%.

For `Cc1ccc(N2C(=O)NC(=O)/C(=C\c3cccc(C(F)(F)F)c3)C2=O)cc1C`, the inhibition was 5%.

In the case of `Cc1ccc2nc(-c3ccc(NC(=O)Cc4ccc(Cl)cc4)cc3)sc2c1`, the inhibition was 24%.

`Cc1cc(C=O)c(C)n1-c1cccc([N+](=O)[O-])c1`: the inhibition was 6%.

Turning to `O=C(Nc1nnc(CSCc2ccccc2F)s1)Nc1ccc(Cl)cc1Cl`, the inhibition was 53% (active).

Consider `O=C(Nc1cccc(C(F)(F)F)c1)c1ccc(I)cc1`, for which the inhibition was 1%.

As for `O=C(Nc1ccc([N+](=O)[O-])cc1Cl)c1cccnc1`, the inhibition is 5%.

Consider `O=C(Nc1ccc2oc(-c3cccc4ccccc34)nc2c1)c1cc([N+](=O)[O-])ccc1Cl`, for which the inhibition is 21%.

Consider `O=C(CSc1nc2ccccc2[nH]1)Nc1cc(Cl)ccc1Cl`, for which the inhibition is 4%.

As for `CN1C(=O)C(=Cc2ccc(I)o2)C(=O)N(C)C1=S`, the inhibition was 21%.

As to `Cc1ccc2oc(-c3ccc(NC(=O)c4ccc(C)c(C)c4)cc3)nc2c1`, the inhibition is 20%.

For the compound `COC(=O)C1=C(C)NC2=C(C(=O)CC(c3ccc(OC)cc3)C2)C1c1cccc(OC)c1OC` (stereo not given), the inhibition was 11%.

As for `CN(C(=O)c1ccc(Cl)c([N+](=O)[O-])c1)c1ccccc1`, the inhibition was 17%.

In the case of `COCCOC(=O)C1=C(C)NC(=S)NC1c1cc(OC)ccc1OC` (stereo not given), the inhibition was 15%.

`CCOCCOC(=O)C1=C(C)NC2=C(C(=O)CC(c3ccc(OC)cc3)C2)C1c1cccc(OC)c1OC` (stereo not given): the inhibition was 5%.

For `COc1ccc(/C=N/NC(=O)CN2CCSCC2)c(C)c1C`, the inhibition was 7%.

In the case of `CS(=O)(=O)N(Cc1ccc(Cl)cc1)c1ccc(C(=O)Nc2cccc(C(F)(F)F)c2)cc1`, the inhibition was 1%.

For `CC(=O)Nc1ccc(C(=O)Nc2ccc(-c3nc4ccccc4[nH]3)cc2)cc1`, the inhibition was 3%.

`O=C(NC(=S)Nc1ccc(-c2nc3ncccc3o2)cc1)c1cccc(F)c1`: the inhibition is 32%.

As to `O=c1c2c3c(sc2ncn1/N=C/c1ccc(Br)o1)CCCC3`, the inhibition is 25%.

As to `CCOc1ccc(C(=O)NC(=S)Nc2ccc([N+](=O)[O-])cc2OC)cc1Cl`, the inhibition was 50% (active).

With `Cc1ccc(C(=O)O)cc1-n1c(C)ccc1C`, the inhibition is 19%.

As for `CCOC(=O)c1c(C)oc2c1C(=O)C(=O)C(Br)=C2`, the inhibition was 2%.

As to `Cc1cc(C)c(/C(O)=C/c2nc3ccccc3oc2=O)c(C)c1`, the inhibition is 0%.

For `CC1=C(C(=O)Nc2ccc(C)cc2)C(c2ccc(Br)cc2)NC(=S)N1` (stereo not given), the inhibition is 10%.

In the case of `CCOc1ccc(N2C(=O)/C(=C/c3ccc(OCc4cccc(C(=O)O)c4)cc3)C(=O)NC2=S)cc1`, the inhibition was 5%.

As to `Cc1ccc(N2C(=O)NC(=O)/C(=C\c3ccc(OCC(=O)O)c(Br)c3)C2=O)cc1`, the inhibition was 3%.

Turning to `O=C(NC(=S)Nc1ccc(-c2nc3cc(Cl)ccc3o2)cc1)c1ccc(F)cc1`, the inhibition was 8%.

Regarding `Cc1ccc(C(=O)c2cccc(C(=O)c3ccc(C)cc3)c2)cc1`, the inhibition is 7%.

In the case of `COc1cc(C=O)ccc1OCCCOc1cc(C)c(Cl)cc1C`, the inhibition was 21%.

In the case of `COc1ccc(CCNC(=O)COc2ccccc2OC)cc1OC`, the inhibition was 1%.

`Cc1cccc(NC(=O)c2cc(Cl)ccc2Cl)n1`: the inhibition was 54% (active).

For `O=C(O)C1Nc2c(cccc2[N+](=O)[O-])C2C=CCC12` (stereo not given), the inhibition is 17%.

Consider `CC(Nc1cc(Cl)ccc1[N+](=O)[O-])c1ccc(Br)cc1` (stereo not given), for which the inhibition was 54% (active).

Regarding `Cc1ccc([N+](=O)[O-])cc1-c1[nH]c(-c2cccc(O)c2)nc1-c1ccccc1`, the inhibition is 32%.

`COCCOC(=O)C1=C(C)NC(=O)NC1c1ccc(C)s1` (stereo not given): the inhibition was 8%.

In the case of `COc1ccc2c(c1)-c1c(ssc1=S)C(C)(C)N2C(=O)/C=C/c1ccc(OC)c(OC)c1`, the inhibition was 27%.

For `COc1cc(/C=C2\SC(=S)N(NC(=O)c3ccccc3Br)C2=O)ccc1O`, the inhibition is 18%.

`CC(C)(C)C1=CC(C(C)(C)C)=C(Cl)C(=O)C1=O`: the inhibition is 69% (active).

As to `CCOc1ccc(C2=NNC(=O)CC2)cc1`, the inhibition is 10%.

With `Cc1ccc(NC(=O)C(=NNc2ccccc2)C(=O)Nc2ccc(C)cc2)cc1`, the inhibition is 0%.

For `COc1cc(/C=C(\C#N)c2nc3ccccc3s2)cc(Br)c1O`, the inhibition was 5%.

Take `COc1ccc(C(C)=O)cc1CSc1cc(C)c2ccccc2n1`: the inhibition was 46%.

On to `O=C1S/C(=C/c2ccccc2F)C(=O)N1CNc1ccc(I)cc1`, for which the inhibition was 57% (active).

`Cc1cc(Br)c(-c2ccc(/C=C3/NC(=S)NC3=O)o2)cc1C`: the inhibition is 24%.

Regarding `CC1=NN(c2ccc(S(N)(=O)=O)cc2)C(=O)/C1=C\c1ccc(-c2ccc(Cl)c(C(=O)OC(C)C)c2)o1`, the inhibition is 59% (active).

Turning to `O=Cc1ccc(OCc2ccc([N+](=O)[O-])cc2)cc1`, the inhibition is 16%.

Take `CC(=O)Nc1ccc(S(=O)(=O)Oc2cccc(/C=C3\SC(=S)NC3=O)c2)cc1`: the inhibition is 8%.

Regarding `COc1ccc(C(=O)NC(=S)Nc2cc(-c3nc4ccccc4s3)ccc2C)cc1`, the inhibition was 1%.

Regarding `Cc1cc(OCC(N)=O)ccc1Cl`, the inhibition is 0%.

For the compound `CCCOc1ccc(/C=C2/C(=O)NC(=O)N2C(C)=O)cc1OC`, the inhibition was 0%.

Take `CC(C)(O)C#CCN1CCOCC1`: the inhibition is 0%.

Regarding `CCc1c(C)sc(NC(=O)C2CC3CCC2C3)c1C#N` (stereo not given), the inhibition was 21%.

On to `CCOC(=O)c1c(NC(=S)NC(=O)c2ccccc2)sc2c1CC(C(C)C)OC2` (stereo not given), for which the inhibition is 12%.

On to `Cc1cc(=O)[nH]c(SCC(=O)c2ccc(O)c(O)c2)n1`, for which the inhibition was 50% (active).

As for `CCCCCN1C(=O)/C(=C2\SC(=S)N(c3ccc(Br)cc3)C2=O)c2ccccc21`, the inhibition is 16%.

On to `COc1ccc(NC(=O)c2nn3c(C(F)(F)F)cc(-c4ccco4)nc3c2Cl)c(OC)c1`, for which the inhibition was 13%.

As for `O=C(Nc1ccc(Cl)cc1)Nc1ccc(-c2ccc(NC(=O)Nc3ccc(Cl)cc3)cc2)cc1`, the inhibition was 57% (active).

As to `COC(=O)C1=C(C)N(Cc2cccnc2)C(=O)/C1=C\c1ccc(Br)cc1`, the inhibition was 14%.

Turning to `CCN(CC)C(=O)C1CN(S(=O)(=O)c2ccccc2)CCN1S(=O)(=O)c1ccccc1` (stereo not given), the inhibition was 54% (active).

As to `O=C1C=CC(=O)N1c1cccc(Cl)c1`, the inhibition is 19%.

As for `COc1ccc(N2C(=O)/C(=C\c3ccc(O)c(O)c3)SC2=S)cc1`, the inhibition was 77% (active).

As to `Cc1ccc(C)c(NS(=O)(=O)c2cc(Cl)ccc2Cl)c1`, the inhibition is 47%.

On to `Cc1ccc2nc(-c3cccc(NC(=O)c4ccc(C)c([N+](=O)[O-])c4)c3)oc2c1`, for which the inhibition was 6%.

For the compound `Cc1ccc(-c2cc(C(F)(F)F)n3nc(C(N)=O)c(Cl)c3n2)cc1`, the inhibition is 11%.

Consider `COc1ccc(-c2nc3cc(NC(=S)NC(=O)c4ccccc4Cl)ccc3o2)cc1Cl`, for which the inhibition was 45%.

In the case of `O=C1NC(=O)N(c2cccc(F)c2)C(=O)/C1=C/c1cccn1-c1ccc(Cl)cc1`, the inhibition was 59% (active).

Turning to `O=C(c1ccccc1)c1cccc(NC(=O)C2CCCCC2)c1`, the inhibition was 51% (active).

Turning to `Cc1ccc(C(=O)OCC(=O)c2ccc(Br)cc2)cc1[N+](=O)[O-]`, the inhibition is 0%.

The inhibition is the relative decrease from the control value, in per cent.

Values taken from PubChem BioAssay AID372 (MTDP, 2006).
